Compounds with a hit are over-represented: about 1.1% of the library has one in this group of screens.
HTR5A ag ctr: HTR5A agonists in luminescence cell assay, primary screen, counter-screen for OPRM1-OPRD1 heterodimer agonist project, full-deck HTS; 5-hydroxytryptamine receptor 5A (Homo sapiens), P47898; cell-based; activation, % at 9.3 µM; actives 0.61% (n = 340,000); AID 504692, 2011; in the data active = activation mostly above about 9.5%, no sharp cut-off; inactive = mostly below about 7.6%
Target sequence (P47898 whole entry, looked up): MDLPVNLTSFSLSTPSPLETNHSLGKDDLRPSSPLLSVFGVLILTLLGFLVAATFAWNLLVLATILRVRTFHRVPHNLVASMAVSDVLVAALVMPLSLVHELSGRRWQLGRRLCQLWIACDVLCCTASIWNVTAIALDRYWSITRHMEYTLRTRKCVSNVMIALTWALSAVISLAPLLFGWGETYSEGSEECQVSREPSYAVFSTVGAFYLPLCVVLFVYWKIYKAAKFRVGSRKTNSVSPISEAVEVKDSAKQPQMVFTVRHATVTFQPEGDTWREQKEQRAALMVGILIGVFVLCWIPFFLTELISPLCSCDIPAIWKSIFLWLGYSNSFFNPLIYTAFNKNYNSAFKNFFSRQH
HTR5A inv ag: HTR5A inverse agonists in luminescence cell assay, primary screen, counter-screen for OPRM1-OPRD1 heterodimer inverse agonist project, full-deck HTS; inhibition, % at 9.3 µM; 5-hydroxytryptamine receptor 5A (Homo sapiens), P47898; actives 0.083% (n = 340,000); HTR5A cell line, inverse agonism; AID 504634, 2011; in the data active = inhibition mostly above about 23%, no sharp cut-off; inactive = mostly below about 18%
MOR-DOR ag-1: agonists of OPRM1-OPRD1 heterodimerization, primary screen, cell-based, luminescence; Mu-type opioid receptor (Homo sapiens) + Delta-type opioid receptor (Homo sapiens), …; cells; activation, % at 9.3 µM; actives 0.3% (n = 340,000); AID 504326, 2011
OPRM1-OPRD1 inv: inverse agonists of MOR-DOR heterodimerization, primary screen, cell-based, luminescence. actives 0.21% (n = 340,000). AID 504357, 2011. Mu-type opioid receptor (Homo sapiens) + Delta-type opioid receptor (Homo sapiens), …. inhibition, % at 9.3 µM. cell-based MOR-DOR heterodimer luminescence, inverse agonism; in the data active = inhibition above about 22%, passing the limit was not always enough
MOR-DOR ag-2: OPRM1-OPRD1 heterodimerization promoters, counter-screen for HTR5A agonist project, cell-based, luminescence. shares compounds with HTR5A ag ctr. U2OS counter-screen cells, complementation luminescence, 3 h. activation, % at 9.3 µM. actives 13% (n = 800). AID 504913, 2011
HTR5A ag confirm: HTR5A agonists, retest of hits, confirmation, cell-based, luminescence; shares compounds with HTR5A ag ctr; HTR5A agonist cell assay; activation, % at 9.3 µM; actives 17% (n = 800); AID 504915, 2011; in the data active = activation above about 17%
A number is an active result; . = inactive; / = no result given. Rule as the data show it, unless noted: active = activation above about 18%; inactive = the rest.

SMILES	HTR5A ag ctr	HTR5A inv ag	MOR-DOR ag-1	OPRM1-OPRD1 inv	MOR-DOR ag-2	HTR5A ag confirm
COc1ccc(OC)c(NC(=S)N(CCc2c(C)[nH]c3ccc(C)cc23)Cc2cccs2)c1	24	.	.	.	.	.
NC(=O)c1cc([N+](=O)[O-])ccc1NCc1cnccn1	22	.	.	.	.	.
CC(C)(C)S(=O)(=O)N1Cc2cc(CO)cc(CCO)c2[C@@H]1CCO	.	.	.	.	/	/
Oc1c(C(c2cccs2)N2CCN(c3cccc(Cl)c3)CC2)sc2ncnn12 (centres undefined)	18	.	.	.	.	.
O=C(Nc1ccc(Oc2cccc(C(F)(F)F)c2)nc1)c1ccco1	.	.	.	.	/	/
CC1=NNC(=O)/C1=C\c1cn(-c2ccccc2)nc1-c1cccs1	17	.	.	.	.	.
CCOc1ccc(NC(=O)CN(C)C(=O)c2ccc3c(c2)S(=O)(=O)N=C2CCCCCN23)cc1OCC	.	.	.	.	/	/
CCCn1c(SCC(=O)NC2CCCC2)nnc1-c1cccnc1	.	.	.	.	/	/
C/C(=N/NS(=O)(=O)c1ccc(Br)cc1)c1ccc(NC(=O)c2ccc(C)o2)cc1	17	.	.	.	.	.
Cc1ccc(NS(=O)(=O)c2cccc(C(=O)NC3CCN(Cc4ccccc4)CC3)c2)cc1	.	.	.	.	/	/
CCN(CC)S(=O)(=O)c1ccc(OC)c(NC(=O)CSCc2c(C)noc2C)c1	.	.	.	.	/	/
COC/C=C/C1=CC2=CC(=O)C(C)(OC(=O)c3cnc4ccccc4n3)C(=O)C2=CN1CCCOC(C)C (centres undefined)	17.7	.	.	.	42.0	.
COc1ccc2[nH]cc(CCNC(=O)Cc3ccc(Cl)cc3)c2c1	17	.	.	.	.	37
O=C(O)c1cccc(N2C(=O)C3CC=CCC3C2=O)c1 (centres undefined)	.	.	.	.	/	/
Cc1ccccc1CN(C)C(C)C(=O)NCc1ccccc1 (centres undefined)	.	.	.	.	/	/
Cc1ccccc1C(=O)c1cccn1CC(=O)NCc1ccc2c(c1)OCO2	17	.	.	.	.	24
COc1cccc(CNC(=O)COC(=O)CNC(=O)c2ccc(-c3ccccc3)cc2)c1	15	.	.	.	.	.
O=C1c2ccccc2C(=O)N1CCc1c[nH]c2ccc(O)cc12	24	.	.	.	.	.
O=C(CSc1nc2ccccc2c(=O)n1-c1ccccc1F)Nc1ccc2c(c1)CCC2	.	.	.	.	/	/
O=S(=O)(c1ccc2c(c1)C(=NO)c1cc(S(=O)(=O)N3CCCCC3)ccc1-2)N1CCCCC1	.	.	.	.	/	/
O=C(CSc1nc(N2CCOCC2)nc(N2CCOCC2)n1)Nc1cccc(C(F)(F)F)c1	.	.	.	.	/	/
COc1ccc(-c2nc(CN3CCC(c4ccccc4)CC3)c(C)o2)cc1OC	.	.	.	.	/	/
O=S(=O)(c1ccc(F)cc1)N1CCN(C(=S)NCC2CCCO2)CC1 (centres undefined)	.	.	.	.	/	/
O=C(CSc1ccc(Cl)cc1)OCC(=O)N1CCN(c2ccccc2)CC1	.	.	.	.	/	/
O=C1/C(=C/c2ccccn2)SC(=S)N1Nc1ncc(C(F)(F)F)cc1Cl	.	.	.	.	/	/
SMILES	HTR5A ag ctr	HTR5A inv ag	MOR-DOR ag-1	OPRM1-OPRD1 inv	MOR-DOR ag-2	HTR5A ag confirm
CCOC(=O)C1(Cc2cccc(OC)c2)CCCN(Cc2cc(C(C)C)n[nH]2)C1 (centres undefined)	16	.	.	.	.	38
CCn1c(N2CCN(C(=S)NC)CC2)nc2ccccc21	24	.	.	.	.	.
CCOC(=O)C1(CCCc2ccccc2)CCN(Cc2nccn2CC)CC1	.	.	.	.	/	/
Cc1ccc(C(=O)NC(=S)Nc2ccc(-c3ccc(CO)o3)cc2)cc1	15	.	.	.	.	.
Cc1cc(OCCn2nc(C(=O)O)c3ccccc3c2=O)ccc1C(C)C	20	.	.	.	.	.
O=C(NN=C1CCCCCCC1)c1ccc(F)cc1	.	.	.	.	/	/
COC(=O)c1ccc(C(=O)Nc2ccc(C(C)C)cc2N)cc1	.	.	.	.	/	/

High-throughput results as filed in PubChem.
